Calls of active or inactive are those of the source.
Assays:
[1] = tested on: Plasmodium falciparum Sir2 (PF13_0152, Sir2A); test: pfSir2 binders on small-molecule microarrays, primary screen, biochemical, small-molecule microarray, 635 nm fluorescence (AID 1098); details: small-molecule microarray binding, fluorescence 635 nm; higher = more signal;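 further: score merges spot fluorescence intensity with its signal-to-noise ratio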
[2] = small-molecule microarray binders of probe aDKK1, primary screen, biochemical, biotinylated probe, 635/667 nm fluorescence (AID 1099); details: higher = more signal;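 further: score merges 667nm spot fluorescence with signal to noise across triplicate slides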
[3] = small-molecule microarray binders of probe aCHRDL2, primary screen, biochemical, biotinylated probe, 635/667 nm fluorescence (AID 1100); details: higher = more signal
[4] = splicing luciferase reporter signal modulators, primary screen, spliceosome inhibition project, cell-based, HEK293, splice +/- reporter (AID 1101); details: luminescence, 24 h, higher = more signal, called active from +8 up or from −8 down;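 further: HEK293 cells carrying a splicing-competent luciferase reporter gene; test concentration not given here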
[5] = molecular target: Fibroblast growth factor 10 (Homo sapiens) (UniProt O15520); test: FGF10 binders on small-molecule microarrays, primary screen, biochemical, small-molecule microarray, 635 nm fluorescence (AID 1102); details: FGF10 binding, fluorescence 635 nm, higher = more signal
Fibroblast growth factor 10 (Homo sapiens), sequence (O15520 whole entry, looked up): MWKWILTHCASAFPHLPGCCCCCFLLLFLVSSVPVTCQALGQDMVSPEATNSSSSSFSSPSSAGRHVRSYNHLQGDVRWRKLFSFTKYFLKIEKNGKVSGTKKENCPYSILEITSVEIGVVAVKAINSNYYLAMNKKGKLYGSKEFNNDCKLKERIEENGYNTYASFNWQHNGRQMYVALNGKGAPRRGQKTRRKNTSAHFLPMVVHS

[6] = tested on: glycogen synthase kinase-3 (GSK3A per assay name; protocol says GSK3B); test: GSK3 binders on small-molecule microarrays, primary screen, biochemical, small-molecule microarray, 635 nm fluorescence, GSK3A (AID 1103); details: small-molecule microarray binding, fluorescence 635 nm; higher = more signal; further: the record names both GSK3A and GSK3B
[7] = molecular target: Epidermal growth factor receptor (Homo sapiens) (UniProt P00533); test: EGFR binders on small-molecule microarrays, primary screen, biochemical, small-molecule microarray, 635 nm fluorescence (AID 1104); details: EGFR binding, higher = more signal;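 further: score merges 667 nm emission intensity with spot signal to noise over triplicate slides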
Epidermal growth factor receptor (Homo sapiens), sequence (P00533 whole entry, looked up): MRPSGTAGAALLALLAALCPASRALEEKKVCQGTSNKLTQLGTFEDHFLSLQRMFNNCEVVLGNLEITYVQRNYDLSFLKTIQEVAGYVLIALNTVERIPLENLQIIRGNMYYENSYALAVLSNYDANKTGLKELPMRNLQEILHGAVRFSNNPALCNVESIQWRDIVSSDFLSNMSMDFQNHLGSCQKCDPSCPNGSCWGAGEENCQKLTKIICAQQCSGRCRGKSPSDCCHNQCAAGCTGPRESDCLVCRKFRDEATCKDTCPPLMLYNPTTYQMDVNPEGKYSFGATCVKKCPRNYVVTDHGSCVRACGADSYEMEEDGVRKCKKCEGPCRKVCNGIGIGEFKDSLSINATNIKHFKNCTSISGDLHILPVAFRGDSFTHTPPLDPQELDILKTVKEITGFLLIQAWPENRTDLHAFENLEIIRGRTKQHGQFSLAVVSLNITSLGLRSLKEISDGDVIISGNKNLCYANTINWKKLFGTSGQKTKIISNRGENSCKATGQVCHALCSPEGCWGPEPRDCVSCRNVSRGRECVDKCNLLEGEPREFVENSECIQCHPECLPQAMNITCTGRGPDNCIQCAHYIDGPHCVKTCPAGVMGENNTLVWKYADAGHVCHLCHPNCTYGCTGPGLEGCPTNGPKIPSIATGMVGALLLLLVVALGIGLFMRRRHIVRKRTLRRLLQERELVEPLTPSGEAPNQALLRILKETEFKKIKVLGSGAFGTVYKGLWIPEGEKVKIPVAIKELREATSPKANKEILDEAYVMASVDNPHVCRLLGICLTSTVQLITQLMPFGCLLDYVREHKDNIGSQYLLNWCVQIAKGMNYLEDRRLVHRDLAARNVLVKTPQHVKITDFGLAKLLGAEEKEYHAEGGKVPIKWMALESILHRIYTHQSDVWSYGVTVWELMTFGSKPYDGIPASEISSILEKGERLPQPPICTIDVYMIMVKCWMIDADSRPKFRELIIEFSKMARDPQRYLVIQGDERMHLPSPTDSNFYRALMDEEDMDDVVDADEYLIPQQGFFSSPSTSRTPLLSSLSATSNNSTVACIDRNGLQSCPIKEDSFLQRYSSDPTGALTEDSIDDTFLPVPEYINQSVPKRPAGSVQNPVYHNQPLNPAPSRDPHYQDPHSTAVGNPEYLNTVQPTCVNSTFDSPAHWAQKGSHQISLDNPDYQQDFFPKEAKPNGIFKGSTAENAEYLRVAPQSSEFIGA

[8] = molecular target: Follistatin-related protein 3 (Homo sapiens) (UniProt O95633); test: FSTL3 binders on small-molecule microarrays, primary screen, biochemical, small-molecule microarray, 635 nm fluorescence (AID 1105); details: FSTL3 binding, higher = more signal;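 further: score merges emission near 667 nm and signal to noise per printed spot across three slides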
Follistatin-related protein 3 (Homo sapiens), sequence (O95633 whole entry, looked up): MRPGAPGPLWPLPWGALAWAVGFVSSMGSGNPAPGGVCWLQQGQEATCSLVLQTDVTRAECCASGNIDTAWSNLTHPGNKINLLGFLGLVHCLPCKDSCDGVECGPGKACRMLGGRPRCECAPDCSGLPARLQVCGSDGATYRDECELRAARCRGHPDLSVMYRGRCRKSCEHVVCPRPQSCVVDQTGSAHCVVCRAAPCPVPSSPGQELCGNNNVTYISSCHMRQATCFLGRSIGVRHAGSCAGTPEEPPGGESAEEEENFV

[9] = molecular target: Dickkopf-related protein 1 (Homo sapiens) (UniProt O94907); test: DKK1 binders on small-molecule microarrays, primary screen, biochemical, small-molecule microarray, 635 nm fluorescence scan (AID 1106); details: DKK1 binding, higher = more signal;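 further: score merges emission near 667 nm with signal to noise over three replicate slides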
Dickkopf-related protein 1 (Homo sapiens), sequence (O94907 whole entry, looked up): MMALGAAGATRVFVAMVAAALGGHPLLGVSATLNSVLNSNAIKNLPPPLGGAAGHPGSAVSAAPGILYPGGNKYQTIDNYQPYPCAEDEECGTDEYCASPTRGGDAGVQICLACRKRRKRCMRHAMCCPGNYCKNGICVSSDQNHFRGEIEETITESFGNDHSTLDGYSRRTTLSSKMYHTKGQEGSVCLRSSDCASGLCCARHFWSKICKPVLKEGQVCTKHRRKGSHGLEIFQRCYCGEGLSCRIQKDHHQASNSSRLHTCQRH

[10] = tested on: Inhibin beta A chain (activin A); test: INHBA (activin A) binders on microarrays, primary screen, biochemical, small-molecule microarray, 635 nm fluorescence scan (AID 1107); details: small-molecule microarray binding, higher = more signal;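 further: mouse activin A protein probed at 4.33 µg/mL on printed slides; score merges bound-protein fluorescence near 667 nm with spot signal-to-noise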
[11] = tested on: Human papillomavirus type 1a protein E7 (residues 44-93); test: HPV1a E7 fragment binders on microarrays, primary screen, biochemical, small-molecule microarray, residues 44-93, 635 nm fluorescence (AID 1108); details: small-molecule microarray binding, fluorescence 635 nm; higher = more signal;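 further: E7 fragment applied at 1 µg/mL in TBST for 1 h at 4 C; score combines spot fluorescence with its signal to noise ratio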
[12] = modulators of HCV replicon luciferase signal, primary screen, HCV replication inhibitor project, Huh7 cells, luciferase reporter (AID 1109); details: 48 h, higher = more signal;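 further: huh7 hepatoma cells harbouring a luciferase neomycin HCV replicon reporter; luciferase luminescence as measure of HCV replicon replication; test concentration not given here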
[13] = molecular target: Left-right determination factor 2 (Homo sapiens) (UniProt O00292); test: LEFTY2 binders on small-molecule microarrays, primary screen, biochemical, small-molecule microarray, 635 nm fluorescence scan (AID 1110); details: LEFTY2 binding, higher = more signal
Left-right determination factor 2 (Homo sapiens), sequence (O00292 whole entry, looked up): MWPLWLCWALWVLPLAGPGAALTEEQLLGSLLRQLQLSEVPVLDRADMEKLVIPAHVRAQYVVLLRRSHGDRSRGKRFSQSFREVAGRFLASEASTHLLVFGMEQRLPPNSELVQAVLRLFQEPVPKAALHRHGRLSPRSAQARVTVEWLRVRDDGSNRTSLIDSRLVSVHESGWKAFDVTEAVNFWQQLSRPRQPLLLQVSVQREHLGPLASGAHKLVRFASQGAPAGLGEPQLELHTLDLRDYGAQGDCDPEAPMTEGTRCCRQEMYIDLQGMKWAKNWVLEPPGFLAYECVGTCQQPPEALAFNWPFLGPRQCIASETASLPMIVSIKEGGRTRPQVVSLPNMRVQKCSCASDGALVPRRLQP

[14] = molecular target: Calmodulin-1 (Homo sapiens) (UniProt P0DP23); test: CALM1 binders on microarrays, EGTA buffer, profiling panel, biochemical, small-molecule microarray, Cy5-labelled CALM1 (AID 1111); details: Cy5-CALM1 binding fluorescence, higher = more signal;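 further: labelled calmodulin applied in Tris saline Tween buffer holding calcium plus EGTA and DTT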
[15] = molecular target: Calmodulin-1 (Homo sapiens) (UniProt P0DP23); test: calcium-bound CALM1 binders on microarrays, profiling panel, artefact control for SMM control-protein annotation, biochemical, small-molecule microarray, Cy5-labelled CALM1, plus calcium (AID 1112); details: Cy5-CALM1 binding fluorescence, higher = more signal;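 further: score merges spot fluorescence with signal to noise from triplicate slides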
[16] = small-molecule microarray binders of probe aWnt5a, primary screen, biochemical, biotinylated probe, 635/667 nm fluorescence (AID 1113); details: higher = more signal;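 further: score merges 667 nm fluorescence intensity with signal-to-noise per printed feature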
[17] = small-molecule microarray binders of probe aShh, primary screen, biochemical, biotinylated probe, 635/667 nm fluorescence (AID 1114); details: higher = more signal;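 further: probe is biotin-labelled aShh protein from a stem cell growth factor screen; measures binding of labelled protein to compounds printed on the slide; score merges feature fluorescence at 667 nm with signal-to-noise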
[18] = small-molecule microarray binders of probe aNog, primary screen, biochemical, biotinylated probe, 635/667 nm fluorescence (AID 1115); details: higher = more signal;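 further: probe is biotinylated aNog protein used at 0.15 µg/mL for 1 h at 4 C; z-score combines 667 nm fluorescence of each spot with its signal to noise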
[19] = molecular target: Torsin-1A-interacting protein 1 (Homo sapiens) (UniProt Q5JTV8); test: LAP1 binders from COS7 cell lysate, primary screen, small-molecule microarray, 635/667 nm fluorescence (AID 1116); details: COS7-hLAP1 lysate binding, 635 nm fluorescence, higher = more signal
Torsin-1A-interacting protein 1 (Homo sapiens), sequence (Q5JTV8 whole entry, looked up): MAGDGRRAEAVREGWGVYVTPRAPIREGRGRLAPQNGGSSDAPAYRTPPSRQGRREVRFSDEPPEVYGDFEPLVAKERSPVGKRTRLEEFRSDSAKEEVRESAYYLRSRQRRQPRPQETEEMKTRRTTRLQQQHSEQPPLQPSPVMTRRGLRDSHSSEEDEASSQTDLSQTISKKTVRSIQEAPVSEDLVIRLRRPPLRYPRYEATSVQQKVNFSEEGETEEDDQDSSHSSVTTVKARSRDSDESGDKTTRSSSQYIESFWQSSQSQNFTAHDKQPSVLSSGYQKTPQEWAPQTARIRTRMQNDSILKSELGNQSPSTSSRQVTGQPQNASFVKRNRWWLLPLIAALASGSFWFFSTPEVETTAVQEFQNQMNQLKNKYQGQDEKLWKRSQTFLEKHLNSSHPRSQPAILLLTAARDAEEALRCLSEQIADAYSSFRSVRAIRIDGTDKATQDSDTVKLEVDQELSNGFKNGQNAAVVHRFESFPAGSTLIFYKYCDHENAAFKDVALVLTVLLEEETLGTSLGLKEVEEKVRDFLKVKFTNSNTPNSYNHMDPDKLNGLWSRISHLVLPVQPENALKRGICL

[20] = molecular target: Alpha-bungarotoxin (Bungarus multicinctus) (UniProt P60615); test: alpha-bungarotoxin binders on microarray, profiling panel, artefact control for SMM control protein annotation, biochemical, small-molecule microarray, Alexa647 label, 635/667 nm fluorescence (AID 1117); details: alpha-BTX-A647 binding fluorescence, higher = more signal
Alpha-bungarotoxin (Bungarus multicinctus), sequence (P60615 whole entry, looked up): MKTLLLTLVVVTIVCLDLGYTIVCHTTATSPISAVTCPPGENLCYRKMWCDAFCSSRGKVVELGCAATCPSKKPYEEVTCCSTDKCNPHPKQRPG

Row | Compound | composite z-score [1] | composite z-score [2] | composite z-score [3] | z-score [4] | composite z-score [5] | composite z-score [6] | composite z-score [7] | composite z-score [8] | composite z-score [9] | composite z-score [10] | composite z-score [11] | z-score [12] | composite z-score [13] | composite z-score [14] | composite z-score [15] | composite z-score [16] | composite z-score [17] | composite z-score [18] | composite z-score [19] | composite z-score [20]
1 | CC(C)C(=C=CC[C@@H](O)c1ccccc1OCCO)C[C@@H](O)c1cc(Cl)cc(Cl)c1O | 0.665 | -0.102 | -0.555 | -1.59 (inactive) | 1.46 | 1.13 | 0.472 | 1.16 | 0.741 | 0.169 | 1.48 | -3.27 | 0.744 | 0.341 | -0.538 | -0.0735 | -0.153 | 0.432 | -0.197 | 1.54
2 | CC[C@H](C)C(=O)O[C@H]1CC[C@]2(C)C3=C(CCC2C1(C)C)[C@]1(C)CC[C@H]([C@H](C)CCCC(C)C)[C@@]1(C)CC3 (stereo not given in full) | 0.479 | -0.0754 | -0.314 | -0.634 (inactive) | 0.48 | 0.634 | 0.65 | 0.487 | 0.474 | 0.0848 | 0.758 | -0.492 | 0.405 | -0.367 | -0.468 | -0.0462 | -0.0769 | -0.31 | 0.14 | 0.332
3 | C[C@H]1C2[C@H](Cc3ccccc3)NC(=O)[C@]23C(=O)NCC(=O)N2CCC[C@H]2C(=O)NC/C=C\C/C=C/C3[C@@H]2O[C@]12C (stereo not given in full) | 1 | -0.22 | -0.6 | 0.0829 (inactive) | 0.269 | -0.0567 | 0.136 | 0.201 | 0.376 | 1.43 | -0.8 | 0.288 | 0.245 | -0.549 | -0.698 | -0.0417 | -0.2 | -0.28 | -0.177 | -0.246
4 | COCCCNC(=O)[C@@H]1c2ccccc2C(=O)N(C2CCCCC2)[C@H]1c1ccc(CO)cc1 | 1.2 | 0.164 | 0.864 | 0.0373 (inactive) | -0.779 | -1.82 | -1.22 | -0.849 | -1.54 | -0.0501 | -0.093 | -1.27 | -1.22 | -0.28 | 0.716 | -0.124 | -0.0769 | -0.0633 | 1.25 | -1.08
5 | NC(=O)N1C(=O)C2C(C1=O)C1C=C(CCCO)C2C(c2ccc(CN3CCCC3)cc2)N1Cc1cccc(OC(F)(F)F)c1 (stereo not given) | 0.488 | 0.084 | 0.263 | -0.443 (inactive) | 0.374 | 0.686 | 0.634 | 0.719 | 0.723 | 1.59 | 0.433 | -3.48 | 0.565 | 0.011 | -0.202 | -0.104 | 0.296 | 0.429 | -0.226 | 0.546
6 | [N-]=[N+]=NCc1ccccc1C[C@]1(C(=O)NCc2ccccc2)N=C(c2ccc(OCCCO)cc2)O[C@H]1c1ccccc1CN=[N+]=[N-] | 1.03 | 1.22 | 0.889 | -1.33 (inactive) | -0.0516 | 0.412 | -0.253 | 0.0358 | -0.726 | 0.794 | 1.42 | -2.3 | -0.578 | 1.36 | 0.533 | 0.0474 | 0.338 | -0.0439 | 1.9 | 1.87
7 | C=CC[C@@]1(C(=O)O)N=C(c2ccc(OCCCO)cc2)O[C@@H]1c1ccccc1CN=[N+]=[N-] | 0.802 | 0.682 | 0.062 | -1.38 (inactive) | 0.397 | 0.828 | 0.583 | 1.17 | 0.592 | 1.15 | 0.895 | -1.99 | 0.461 | 1.83 | 0.608 | 0.115 | -0.0119 | 0.0139 | 0.976 | 0.974
8 | CCCCCCCCCCC(O)C1C=CC2C(=O)N(C)C(=O)C2N1N1CCCCC1 (stereo not given) | 0.331 | -0.267 | 0.598 | 1.53 (inactive) | -1.9 | -1.41 | -2.01 | -1.63 | -1.29 | 1.35 | -0.469 | -0.941 | -2.49 | -0.311 | 1.4 | -0.196 | 0.0278 | 0.715 | -0.428 | -1.09
9 | CCOC(=O)C[C@H]1[C@H](OC(=O)c2ccc(C(=O)c3ccccc3)cc2)[C@@H](NC(=O)c2ccc3ccccc3c2)c2cc(OCCCO)ccc2N1C(=O)c1ccc2ccccc2n1 | 0.608 | 0.124 | 0.0404 | -0.372 (inactive) | 0.388 | 0.712 | 0.598 | 0.624 | 0.713 | 0.676 | 1.05 | -0.415 | 0.23 | 0.794 | -0.191 | -0.168 | -0.191 | -0.188 | 0.982 | 0.898
10 | COC(=O)[C@@]1(Cc2ccc(F)cc2)[C@H]2c3cc(C(=O)N4CCCC4)n(CCO)c3C[C@H]2CN1C(=O)c1ccccc1 | 1.33 | 0.532 | 0.977 | -0.495 (inactive) | 0.597 | -0.166 | -0.244 | -0.479 | -0.572 | 0.671 | 0.0213 | -1 | -0.83 | -0.07 | 0.723 | 0.229 | 0.381 | -0.662 | 0.956 | -0.063

From PubChem BioAssay
